Measurements published in ChEMBL document CHEMBL1157539, “Thousands of chemical starting points for antimalarial lead identification” (Nature, 2010).

What was measured:
Assay type in all cases: functional
Plasmodium falciparum [1] = assay: GSK_TCMDC: Inhibition of Plasmodium falciparum 3D7 in whole red blood cells, using parasite LDH activity as an index of growth. Test compounds present at 2uM
Plasmodium falciparum [2] = assay: GSK_TCMDC: Inhibition of Plasmodium falciparum Dd2 in whole red blood cells, using parasite LDH activity as an index of growth. Test compounds present at 2uM
HepG2 = assay: GSK_TCMDC: Percent inhibition of human HepG2 cell line. Test compounds present at 10uM.

SMILES	Inhibition (Plasmodium falciparum [1])	Inhibition (Plasmodium falciparum [2])	Inhibition (HepG2)
Cc1ccc2[nH]c(-c3ccccc3)cc(=NN=Cc3cccnc3)c2c1	99%	39%	12%
Cc1ccc(Cc2c(C)nc3nc(N)nc(N)c3c2C)cc1.Cl	93%	1%	60%
CC(C)(C)c1nn(-c2ccc(Cl)cc2)c2[nH]c(=O)c(CNCc3cccs3)cc12	100%	77%	5%
CCCCCCCc1c(C)nc2cc(OC)ccc2c1O	99%	98%	5%
Cc1cc(=NN=CC=Cc2ccccc2)c2ccccc2[nH]1	100%	69%	19%
CCCCc1cc(NCC)nc(Nc2ccc(OC)cc2)n1	85%	32%	30%
CN(Cc1cccc(F)c1)C1CCN(c2cc(NC(=O)c3ccc(F)cc3)ccn2)CC1.O=C(O)C(F)(F)F	95%	36%	0%
c1ccc(Oc2ccc(Nc3ccnc4cc(-c5ccc(CN6CCOCC6)o5)ccc34)cc2)nc1	92%	73%	5%
FC(F)(F)c1ccc2[nH]c(-c3ccc(-c4ccc(CN5CCN(c6cnccn6)CC5)cc4)s3)nc2c1.O=C(O)C(F)(F)F	100%	99%	23%
CC[C@@H]([C@@H](Cc1cc2ccccc2s1)C(=O)N[C@@H](CCCCNC(=O)OCc1ccccc1)C(=O)Nc1ccccn1)N(O)C=O	96%	70%	36%
COc1cc(C=NNc2cc(C)nc3c(OC)cccc23)cc(OC)c1OC	94%	49%	2%
COc1cccc(NC(=O)Cn2c(C)c(C#N)c3ccccc32)c1	100%	100%	16%
O=C(Nc1ccc([N+](=O)[O-])cc1)c1nn(-c2ccccc2)cc1/N=C/c1cccc(O)c1	98%	37%	10%
Cc1cc(=O)c2cc(-c3ccc(OC(F)(F)F)cc3)ccc2[nH]1	96%	95%	0%
CN(C)c1ccc(C=CC(=O)NC(=O)c2ccccc2O)cc1	92%	97%	6%
COc1cc(-c2nc3ccc(N4CCN(C)CC4)cc3[nH]2)cc(OC)c1OC	87%	15%	6%

SMILES	Inhibition (Plasmodium falciparum [1])	Inhibition (Plasmodium falciparum [2])	Inhibition (HepG2)
COc1cc(NCCCNC(=O)c2ccc(Cl)c(Cl)c2)nc2ccccc12	99%	100%	48%
N#Cc1cccc(Nc2nccc(Nc3ccc(Oc4ccccc4)cc3)n2)c1	94%	17%	12%
CN1CCC(Oc2ccc(CN3CC[C@H](NC(=O)c4cccc(C#N)c4)C3)c3ccccc23)C1.O=C(O)C(F)(F)F (stereo partly drawn)	97%	30%	10%
Cl.N=C(N)c1ccc2[nH]c(SCc3ccccc3)nc2c1	97%	100%	0%
COc1ccc(CCNC(=O)c2cc(C)ccc2O)cc1-c1ccc(C(C)(C)C)cc1	97%	94%	1%
CCc1c(CCNCCCCCCNCCc2ccccc2)ccc(OC)c1OC.Cl	100%	3%	33%
COc1ccc2c(NN=Cc3ccc(N(C)C)cc3)ccnc2c1	100%	100%	12%
CC1(C)CC(NC(=O)NC2CCN(Cc3ccccc3)CC2)CC(C)(CNC(=O)NC2CCN(Cc3ccccc3)CC2)C1 (stereo not drawn)	93%	2%	10%
CC(C)CNCc1ccc(-c2ccc(CNC3CCN(Cc4ccccc4)CC3)cc2)cc1.O=C(O)C(F)(F)F	100%	96%	16%
CN(C)CCN(C)Cc1cccc(-c2cccc(NC(=O)c3cccc(C#N)c3)c2)c1.O=C(O)C(F)(F)F	92%	10%	0%
Cc1nc2cc(/C=C/C(=O)NC3CCC(CCN4CCc5ccc(C#N)cc5CC4)CC3)ccc2[nH]1.Cl (stereo not drawn)	88%	21%	7%
CN(C)C(=O)c1ccc(CN(Cc2cccc(OC(C)(C)C)c2)Cc2ccc3c(c2)OCCO3)cc1	96%	96%	0%
O=C(O)C(F)(F)F.c1ccc(CNCCn2c(-c3ccc4c(c3)CCO4)nc3c(N4CCCC4)cccc32)cc1	82%	85%	9%
CCCCCCOc1ccc(C(=O)N[C@H]2CCN(CCCCCNC(=O)/C=C/c3ccc(Cl)c(Cl)c3)C2)cc1	99%	25%	10%
COc1ccc(-c2cccc(NC(=O)c3ccc(C#N)cc3)c2)cc1CNC(C)C.O=C(O)C(F)(F)F	100%	14%	25%
